Bioassay records as filed in PubChem BioAssay.
Many of the other results were omitted from the sample, so hits are more common in it than they were.
TbPYK inhibitor = T. brucei pyruvate kinase inhibition; TbPYK enzyme, Kinase-Glo Plus ATP luminescence, 45 min; Potency, µM (series often up to 76.8 µM), for the others: at the highest dose activity, negative = inhibition, hits mostly inhibitors; actives 0.12% (n = 410,000); AID 624173; also: potency is read from the fitted curve at half-maximal effect; % is scaled to controls: 0 for no effect and ±100 for the full control effect; nearly all actives have a fitted effect of over 50% in size
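Screened from lowest to highest concentration, compounds were pinned into TbPYK/substrate mixtures, and ADP (130 uM final) was added. Plates sat at room temperature for 45 min prior to Kinase-Glo Plus detection by luminescence.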
CHX counter = counter-screen hit for Shiga toxin inhibitors, cycloheximide; max response, %; cell reporter, cycloheximide protein synthesis inhibition counterscreen; actives 12% (n = 300,000); in the data active = max response mostly above about 13%, no sharp cut-off; inactive = mostly below about 14%; also: read at 38.3 µM for the half of the compounds with a filed dose; 0% is about no effect
Sm TGR inh = inhibitors of Schistosoma mansoni thioredoxin glutathione reductase. AID 485364. actives 3% (n = 360,000). Potency, µM (doses to about 114 µM), without a hit: at the highest dose activity change, negative = inhibition, hits mostly inhibitors. Q962Y6. purified TGR, DTNB reduction, TNB absorbance 405 nm; also: potency is read from the fitted curve at half-maximal effect; % is scaled to controls: 0 for no effect and ±100 for the full control effect; nearly all actives have a fitted effect of over 60% in size
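First, TGR (20 nM dispensed) and NADPH were mixed with compound. Second, a 15 min room-temperature incubation followed. Third, further NADPH and then DTNB were added to start the reaction. Finally, TNB absorbance was monitored kinetically.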
Shiga inhibitor = blocks Shiga toxin action in Vero cells | Vero cells, Shiga toxin protein synthesis inhibition reporter | inhibition, % at 38.7 µM | actives 9.2% (n = 290,000) | AID 2315; in the data active = inhibition mostly above about 28%, no sharp cut-off; inactive = mostly below about 43%; also: 0% is about no effect
FBPA Giardia inh = Giardia lamblia aldolase inhibition. A8B2U2. purified Giardia FBPA. Potency, µM (highest dose often 59.6 µM), inactives show at the highest dose activity, negative = inhibition, most hits filed as inhibitors. actives 0.71% (n = 290,000). AID 2451; also: potency is read from the fitted curve at half-maximal effect; % is scaled to controls: 0 for no effect and ±100 for the full control effect; nearly all actives have a fitted effect of over 55% in size
Target sequence (A8B2U2 whole entry, looked up): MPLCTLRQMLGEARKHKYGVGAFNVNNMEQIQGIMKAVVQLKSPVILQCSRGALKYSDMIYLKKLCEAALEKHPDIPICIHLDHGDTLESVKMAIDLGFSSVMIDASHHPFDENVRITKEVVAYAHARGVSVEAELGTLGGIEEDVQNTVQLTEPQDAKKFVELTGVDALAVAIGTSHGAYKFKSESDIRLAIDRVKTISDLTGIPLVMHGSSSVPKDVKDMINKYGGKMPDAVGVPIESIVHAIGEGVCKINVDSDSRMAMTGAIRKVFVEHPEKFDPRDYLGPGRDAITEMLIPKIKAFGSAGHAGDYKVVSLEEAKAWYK
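40 nM FBPA preincubated 10 min at RT with compound (up to 57.5 uM final), then substrate plus GAPDH/TPI/NAD/arsenate coupling and diaphorase/resazurin added. Fluorescence read after 20 min at RT, 525/598 nm.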
LmPK inh = blocks Leishmania mexicana pyruvate kinase activity | Q27686 | AID 1721 | actives 0.37% (n = 290,000) | purified LmPK, Kinase-Glo ATP luminescence, 1 h | Potency, µM (top dose mostly 57.5 µM), for inactives: at the highest dose activity change, negative = inhibition, hits mostly inhibitors; also: potency is read from the fitted curve at half-maximal effect; % is scaled to controls: 0 for no effect and ±100 for the full control effect
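Kinase-Glo luminescence read after 1 h RT reaction of 0.1 nM LmPK with 0.5 mM PEP and 0.1 mM ADP. Activity scaled between uninhibited and enzyme-free controls.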
The depositor's hits bear a star; ? = inconclusive; · = not tested or not shown; [ ] = another dose, or the depositor's remark. Unless noted, calls follow the shape of the dose curve; as a rule, active = well fitted curve in the direction sought with a large enough effect; inconclusive = small, poorly fitted or top-dose-only effect, or another doubt; inactive = no such curve, though single readings can be large; an effect the other way counts as inactive or inconclusive.

SMILES | TbPYK inhibitor | CHX counter | Sm TGR inh | Shiga inhibitor | FBPA Giardia inh | LmPK inh
c1csc(-c2nn3cnnc3c3ccccc23)c1 | 2% | -7 | 9% | -14 | 6% | -1%
O=C(/C=C/c1ccccc1Cl)NC1CCCCC1 | -12% | 33* | 6% | 27* | 6% | -14%
COc1ccc(C(=O)N/N=C/c2ccc(N3CCOCC3)o2)cc1OC | 32µM* | 7 | 7.9µM* | -7 | ? | ?
CCCN1C(=O)c2ccc(C(=O)Nc3ccccc3C(=O)O)cc2C1=O | -1% | 16* | -15% | 46 | -2% | -4%
COc1cccc(/C=N/c2nc3ccccc3[nH]2)c1O | -5% | 2 | -18% | -11 | -20% | ?
CCCCCNC(=O)c1c[nH]c2ccc(S(=O)(=O)N3CCC4(CC3)OCCO4)cc2c1=O | 4% | -5 | -2% | -11 | 1% | 4%
COc1ncc2nc(-c3ccc(F)cc3)c(=O)n(Cc3cccs3)c2n1 | · | · | · | · | -2% | ·
Cc1ccc(-n2nc(C(=O)N(C)Cc3ccccc3)c3c4ccccc4n(C)c3c2=O)cc1 | 4% | · | -1% | · | · | ·
CC/C(=N\NC(=O)c1ccc2c(c1)OCO2)C12CC3CC(CC(C3)C1)C2 | 1% | 26* | -4% | 57* | -8% | 1%
Cn1ccnc1SCc1cc(=O)[nH]c2ccccc12 | -2% | 17* | 6% | 19 | ? | -3%
COc1ccc(/C=C/C(=O)NC(=S)Nc2ccccc2)cc1OC | -1% | 5 | -28% | 18 | -10% | -1%
O=C(Nc1cccc(F)c1)c1c(O)c2ccccc2[nH]c1=O | 2% | 23* | -4% | · | 4% | 8%
CC1(C)CC(=O)c2ccc(OCc3ccc([N+](=O)[O-])cc3)cc2O1 | 1% | 40* | 3% | 84* | 0% | 3%
CS(=O)(=O)N1CCC2(CCN(c3ccccn3)CC2)CC1 | -10% | · | · | · | 6% | ·
Cc1nc(Nc2nc3ccccc3o2)nc2c1CCC2 | 0% | 30* | -6% | 49 | -9% | 16µM*
Cn1c(C(=O)NCCc2ccccc2)cc2sc(Cl)cc21 | 4% | · | -4% | · | · | ·
O=C(c1ccc(C(F)(F)F)cc1)C1CCCN(C(=O)CN2C(=O)CSC2=O)C1 (stereo not drawn) | -6% | 25* | 3% | 53* | -1% | -5%
O=C(c1ccccc1)c1cnc(Nc2ccc(Cl)c(Cl)c2)s1 | -2% | 8 | 10% | 2 | 3% | 1%
O=C(CCCCCNC(=S)Nc1ccccc1)C[N+](=O)[O-] | -8% | -2 | 25µM* | -18 | -10% | 5%
COC(=O)c1scc(-c2ccc(C)cc2)c1S(=O)(=O)N1CCN(c2ccccc2F)CC1 | 1% | · | -3% | · | · | ·
COc1ccc2cc3cc(C(=O)N4CCN(c5ccccc5F)CC4)oc3nc2c1 | -7% | · | 1% | · | · | ·
COc1ccc(/C(N)=N/OC(=O)CSc2ccc(C)cc2)cc1OC | 1% | 1 | 11% | -16 | -6% | 5%
O=C(Nc1nccs1)c1ccccc1[N+](=O)[O-] | 5% | -2 | -9% | -15 | -2% | 4%
c1ccc(C2CCC3(CC2)Oc2ccccc2C2CC(c4cccnc4)=NN23)cc1 (stereo not drawn) | · | 27* | ? | 40* | -10% | 2%
O=[N+]([O-])c1cc(C(F)(F)F)ccc1N1CCCNCC1 | -3% | -1 | 28µM* | -4 | 1% | -4%
SMILES | TbPYK inhibitor | CHX counter | Sm TGR inh | Shiga inhibitor | FBPA Giardia inh | LmPK inh
CCOC(=O)c1ccc(NC(=O)CN(C)S(=O)(=O)c2ccc(Br)s2)cc1 | 3% | 16* | 1% | 23 | -1% | 1%
CCn1nnc(NC(=O)c2ccc(-c3ccccc3[N+](=O)[O-])o2)n1 | 0% | 17* | -6% | 38 | -9% | -4%
CC(C)(C)C1CCC(=O)N(CCOc2ccccc2)CC1 (stereo not drawn) | -9% | 28* | -12% | 43* | 9% | 0%
N#Cc1ccccc1CSc1ccccn1 | -2% | -4 | 0% | 23 | 0% | -1%
O=C(c1c(Cl)nc2sccn12)N(C(=O)c1c(Cl)nc2sccn12)c1ccc(Cl)cn1 | -7% | 80* | 5% | 187* | -3% | -2%
CC(=O)c1ccc(OCc2cc(C(=O)N3CCC(Oc4ccccc4C)CC3)no2)cc1 | -6% | 90* | -10% | 143* | -4% | -7%
O=C(Cc1ccc(Br)cc1)N/N=C/c1ccc(-c2cccc(C(=O)O)c2)o1 | -1% | 31* | ? | 102* | 15% | 9%
COc1ccc(-c2nc(CS(=O)(=O)CC(=O)Nc3ccc(Cl)cc3)c(C)o2)cc1 | 1% | 19* | 35µM* | 40* | 5% | -1%
COc1ccc(NC(=O)c2cc3c(s2)-c2c(C)cccc2OC3)cc1Cl | -4% | · | -7% | · | · | ·
O=[N+]([O-])c1ccc(-n2cnc3ccccc32)c([N+](=O)[O-])c1 | -1% | -1 | ? | -3 | -16% | 19%
FC(F)(F)c1cnc(COc2ccc(Cl)cc2Cl)c(Cl)c1 | 3% | 17* | -1% | 66* | 0% | -4%
O=S(=O)(c1cccs1)N1CN(Cc2ccccc2)c2nc3ccccc3nc21 | -3% | -3 | 5% | 15 | -8% | 5%
COc1ccc(-c2ccc(SCC(=O)NC3CCCCC3)nn2)cc1OC | -1% | 37* | -12% | 65* | 10% | -6%
CCN(CC(=O)Nc1ccc(C(=O)Nc2ccc(OC)cc2)cc1)Cc1nc2ccccc2c(=O)[nH]1 | -10% | 10 | 16% | 7 | -16% | 3%
CC(=O)N(Cc1ccco1)Cc1cc2cccc(C)c2n2nnnc12 | · | -3 | ? | -7 | 5% | 5%
Cc1ccc(C(=O)C2=C(O)C(=O)N(Cc3ccco3)C2c2cccc(Cl)c2)o1 (stereo not drawn) | -13% | 11 | 50µM* | -26 | · | -7%
C/C(=N\OCc1ccc(C#N)cc1)c1ccc(S(=O)(=O)N(C)C)cc1 | 8% | 48* | -5% | 80* | 10% | 2%
N#C/C(=C\c1ccc(Cl)cc1)c1nc(-c2cc3ccccc3oc2=O)cs1 | -3% | · | 0% | · | · | ·
CC1=C(CC(=O)c2ccc(Cl)cc2)C(=O)c2ccccc2C1=O | -3% | 27* | ? | 61* | -24% | 2%
c1ccc2[nH]c(CCCCc3nc4ccccc4[nH]3)nc2c1 | 5% | 4 | -1% | 12 | -4% | -7%
CC(c1ccccc1)N(C)C(=O)CSc1nnc(C2CC2)n1C1CC1 (stereo not drawn) | 2% | · | -5% | · | · | ·
CCOC(=O)c1ccc(NC(=O)CC2Nc3ccccc3NC2=O)cc1 (stereo not drawn) | -6% | · | 2% | · | · | ·
O=C1CCCC2=C1C(c1ccc(O)cc1)c1c(ccc3ccccc13)N2 (stereo not drawn) | -3% | -3 | 25µM* | -8 | 4% | 1%
OC(CN1CCCC1)Cn1ccc2ccccc21 (stereo not drawn) | 23% | -4 | -18% | -3 | ? | 0%
